According to PubChem BioAssay AID720555 (National Center for Advancing Translational Sciences (NCATS), 2013):
Records with an inconclusive call do not appear. Active and inactive are the calls of the source. The call rests on the fitted dose curve; in most records, active means well fitted inhibition curve with a large enough effect; inconclusive means small, poorly fitted or top-dose-only effect; inactive means no such curve, though single readings can be large or run the other way.

Target: RecQ-like DNA helicase BLM (Homo sapiens) (UniProt P54132)
Assay: qHTS for Inhibitors of Bloom's syndrome helicase (BLM): Helicase DNA unwinding fluorescent orthogonal confirmatory assay for SAR
Settings: fluorescence, orthogonal confirmation
Excerpt: Human RecQ DNA helicases participate in maintenance of genome stability and DNA repair. While other types of helicases have been explored as targets for drug development, members of the RecQ family have remained less well characterized. Mutations of the Bloom helicase gene have been associated with the rare human genetic disease called Bloom syndrome. […] Moreover, identified inhibitors can be used in cells and animal models to examine the consequences of inhibition on the survival of cancer cells where it has been shown that BLM plays an important role.
A fluorescence-based, biochemical assay in 1536 well format was developed to evaluate inhibition of BLM DNA unwinding activity. This assay was used to screen the MLPCN library. The resulting compounds were subjected to orthogonal and secondary biochemical assays to triage the initial hits, to classify compounds based on mode of action and to derive structure activity relationships (SARs) of candidate effectors. The data herein is the result of the Helicase DNA unwinding fluorescent orthogonal confirmatory assay. This fluorescent-based assay employs a purified BLM enzyme and utilizes gel electrophoresis to monitor the helicase-mediated unwinding of a fluorescently-labeled DNA substrate. For this assay decrease in the single-stranded DNA product band on the gel = inhibition of the BLM helicase activity. Inhibition is the desired outcome for this assay.
NIH Chemical Genomics Center [NCGC]
NIH Molecular Libraries Probe Centers Network [MLPCN]
Assay Submitter (PI): Opher Gileadi, Structural Genomics Consortium, University of Oxford, UK
Unwinding assay for the BLM helicase was carried out in a reaction buffer containing 50 mM Tris-HCl pH 7.5, 50mM NaCl, 2mM MgCl2, 2mM ATP, 1mM DTT, and 0.1 mg/ml BSA. Optimal substrate and enzyme concentrations as well as reaction times were determined experimentally. All reactions were performed at room temperature and terminated by the addition of loading buffer containing 20mM EDTA and 2.5% bromophenol blue. […] Substrate and product bands were quantified using ImageJ. […]

Sequence of RecQ-like DNA helicase BLM (Homo sapiens) (P54132 whole entry, looked up): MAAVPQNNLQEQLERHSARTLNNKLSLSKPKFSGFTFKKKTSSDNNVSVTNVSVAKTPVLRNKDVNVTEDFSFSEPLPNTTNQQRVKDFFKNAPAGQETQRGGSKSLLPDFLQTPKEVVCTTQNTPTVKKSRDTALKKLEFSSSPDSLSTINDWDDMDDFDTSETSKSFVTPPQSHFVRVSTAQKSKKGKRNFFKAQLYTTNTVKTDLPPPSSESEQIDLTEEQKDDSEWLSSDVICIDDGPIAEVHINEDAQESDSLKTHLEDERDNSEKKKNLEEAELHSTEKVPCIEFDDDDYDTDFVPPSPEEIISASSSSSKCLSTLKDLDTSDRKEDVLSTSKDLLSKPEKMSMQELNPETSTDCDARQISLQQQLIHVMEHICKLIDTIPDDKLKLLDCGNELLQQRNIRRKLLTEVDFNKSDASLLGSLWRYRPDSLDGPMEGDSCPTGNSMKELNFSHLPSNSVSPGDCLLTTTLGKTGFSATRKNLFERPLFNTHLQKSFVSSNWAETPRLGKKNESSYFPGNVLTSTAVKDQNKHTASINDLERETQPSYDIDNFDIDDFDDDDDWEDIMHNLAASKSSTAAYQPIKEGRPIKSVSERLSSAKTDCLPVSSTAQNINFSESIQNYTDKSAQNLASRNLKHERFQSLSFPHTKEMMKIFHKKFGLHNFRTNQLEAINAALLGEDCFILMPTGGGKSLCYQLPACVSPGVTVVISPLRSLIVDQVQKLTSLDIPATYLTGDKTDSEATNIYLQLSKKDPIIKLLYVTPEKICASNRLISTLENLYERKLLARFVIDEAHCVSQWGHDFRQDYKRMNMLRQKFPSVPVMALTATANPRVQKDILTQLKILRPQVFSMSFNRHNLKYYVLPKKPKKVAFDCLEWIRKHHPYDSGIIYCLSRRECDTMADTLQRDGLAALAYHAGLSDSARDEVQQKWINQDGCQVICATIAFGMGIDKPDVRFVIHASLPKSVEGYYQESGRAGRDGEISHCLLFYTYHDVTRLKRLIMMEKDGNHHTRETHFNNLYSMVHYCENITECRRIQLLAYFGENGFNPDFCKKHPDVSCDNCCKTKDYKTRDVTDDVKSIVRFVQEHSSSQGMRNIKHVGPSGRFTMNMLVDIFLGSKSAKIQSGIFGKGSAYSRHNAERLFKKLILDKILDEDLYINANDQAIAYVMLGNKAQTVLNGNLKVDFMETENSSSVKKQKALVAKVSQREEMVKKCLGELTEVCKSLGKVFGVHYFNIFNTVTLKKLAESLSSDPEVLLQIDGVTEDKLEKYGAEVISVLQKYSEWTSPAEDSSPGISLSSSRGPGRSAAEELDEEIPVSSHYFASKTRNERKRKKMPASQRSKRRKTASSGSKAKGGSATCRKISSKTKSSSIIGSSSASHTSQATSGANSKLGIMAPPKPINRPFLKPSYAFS

| SMILES | Potency |
| --- | --- |
| N#Cc1ccc(NC(=O)Nc2nnc(-c3ccncc3)s2)cc1Br | 1.12 µM (active) |
| N#Cc1ccc(NC(=O)Nc2nnc(-c3ccncc3)s2)cc1C(F)(F)F | 5.62 µM (active) |
| N#Cc1ccc(NC(=O)Nc2nnc(-c3ccncc3)s2)cc1Cl | 1.58 µM (active) |
